CtBP-E1A blk: inhibitors of CtBP/E1A interaction. AlphaScreen GST-E1A/His-CtBP binding, 1536-well; active compounds read low. activity change, % (no concentration beside the values). 340,000 tested, 0.49% active. AID 651724
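Homogeneous bead-based format: GST-tagged E1A captured on glutathione donor beads, His-tagged CtBP on nickel acceptor beads; compounds precede bead addition by 2 h at 37 °C.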
Six1-Eya2 inh: inhibitors of human Six1/Eya2 interaction. Q15475+O00167. AlphaScreen GST-Six1/His-Eya2 binding, biochemical; active compounds read low. activity change, % (concentration not given with the values). 360,000 tested, 0.56% active
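Compounds are tested against tagged Six1 and Eya2 proteins bridged by glutathione donor and nickel acceptor beads; after a one-hour incubation at 37 °C without light, AlphaScreen emission is recorded.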
MBNL1 CUG block: blocks human MBNL1 binding to CUG repeat RNA; Q9NR56; TR-FRET MBNL1-His/biotin-(CUG)12 binding, 665/545 ratio; Potency, µM (series often up to 57.5 µM), hits mostly inhibitors; 280,000 tested, 0.036% active; AID 2675; active = well fitted inhibition curve with a large enough effect in the signal ratio, with a control signal flat, not every such curve was filed as active; inconclusive = small, poorly fitted or top-dose-only effect, or effect the other way, or a change in a side signal; inactive = no such curve, though single readings can be large or run the other way; the % refers to the signal ratio
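His-tagged MBNL1 binding to biotinylated (CUG)12 RNA was measured by TR-FRET using terbium anti-His antibody (0.055 ng/ul final) and streptavidin-XL665 (5 nM final). Compounds were titrated 92 nM to 58 uM; 60 min at room temperature.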
uPA surface inh: inhibitors of cell surface uPA generation. Potency, µM (titrated, usually from 38.3 µM), most hits filed as inhibitors. 330,000 tested, 0.31% active. cell surface uPA generation assay, qHTS. AID 540303; active = well fitted inhibition curve with a large enough effect; inconclusive = small, poorly fitted or top-dose-only effect; inactive = no such curve, though single readings can be large or run the other way; tested in mouse RAW 264.7 cells; note: nearly all actives have a fitted effect of over 55% in size
Mito fusion act: inhibitors of mitochondrial division or activators of mitochondrial fusion | S. cerevisiae fusion-defective mutant growth rescue, CellTiterGlo 48 h | Potency, µM (series often up to 46.1 µM), most hits filed as activators | 320,000 tested, 0.23% active | AID 485298; active = well fitted activation curve with a large enough effect; inconclusive = small, poorly fitted or top-dose-only effect; inactive = no such curve, though single readings can be large or run the other way; note: nearly all actives have a fitted effect of over 45% in size
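S. cerevisiae fusion-defective temperature-sensitive mutants (e.g. fzo1-1, mgm1-5) grown 48 h at 37C in YPEG (ethanol/glycerol non-fermentable) medium with 23 nl compound per well; growth rescue read as CellTiterGlo luminescence.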
Hits are given with their value; – = inactive; ? = inconclusive; · = not tested or not shown; ! = not active in a repeat; [ ] = remark or other dose. An excerpt weighted towards active compounds, which were near 1.1% of everything screened. Cut-off read from the data, not from the text of the source, unless noted: active = activity change below about -65%; inconclusive = mostly about -30% to -63%; inactive = weaker than that.

SMILES	CtBP-E1A blk	Six1-Eya2 inh	MBNL1 CUG block	uPA surface inh	Mito fusion act
CN1CCN(C2=C(NS(=O)(=O)c3cccs3)C(=O)c3ccccc3C2=O)CC1	–	–	?	–	–
Cc1ccc(S(=O)(=O)/N=C2\C=C(Nc3cccc(C(=O)O)c3)C(=O)c3ccccc32)c(C)c1	-81.9	?	?	–	–
CC(C)CC(N)c1csc(Nc2ncccn2)n1 (stereo not given)	-71	?	·	·	·
CN1C(C(=O)Nc2ccccn2)=C(O)c2ccccc2S1(=O)=O	–	–	–	–	16µM!
Cc1cc2c(c(=O)n1-c1ccccc1)C1O[C@](c3ccsc3)(Cc3ccccc31)O2	·	·	–[11.5 µM]	·	–[9.22 µM]
Cc1ccc(O)c(/C=N/NC(=O)c2[nH]ncc2Br)c1	–	–	·	–	–
CCOc1ccccc1-c1cnc(NC)cn1	–	–	·	·	·
O=C(N/N=C/c1cccc([N+](=O)[O-])c1O)c1cccs1	–	-91	?	–	–
CC(NNC(=S)N1CCN(c2ccccn2)CC1)c1nccc2ccccc12 (stereo not given)	–	-92	·	–	·
CSc1nnc2c(n1)OC(C)=Nc1ccccc1-2	–	-66	?	·	–
NC(=S)NN=Cc1cc(-c2cccc(N)c2)ccn1	-81	-88	·	·	·
COc1cc(SC)ccc1C(=O)Nc1ccc(S(=O)(=O)Nc2nccc(C)n2)cc1	·	·	·	·	–
Cn1cc(C[C@H](C(=O)O)N2C(=O)c3ccc(C(=O)O)cc3C2=O)c2ccccc21	·	·	·	·	–
COc1cc2ncnc(NCCCN3CCOCC3)c2cc1OC	·	–	–	–	–
CC(=O)NC(CC(=O)OCc1ccc([N+](=O)[O-])cc1)c1ccccc1 (stereo not given)	–	–	?	–	–
CC(C)(C)c1ccc(S(=O)(=O)/C=C/C#N)cc1	·	·	·	·	–
O=C(N/N=C/c1c(O)ccc2ccccc12)c1[nH]ncc1Br	-90	-85	–	–	–
O=C(Oc1ccc(Br)cc1C(=S)N1CCOCC1)c1ccc([N+](=O)[O-])cc1[N+](=O)[O-]	?	-94	?	·	–
O=C(CSc1ncccn1)NC1CCCC1	–	–	·	·	·
O=C(CSc1ccc(-c2ccccn2)nn1)NCc1ccccc1	?	-76.1	–	–	–
O=C(N/N=C\c1cccc([N+](=O)[O-])c1O)C1COc2ccccc2O1 (stereo not given)	-96	-88	?	–	–
Cc1ccc(C23CC4CC(CC(CC(=O)NC(C)(C)CO)(C4)C2)C3)cc1	·	–	–	–	17.8µM
CCOC(=O)CNC(c1ccccc1)c1cc(Br)ccc1NC(=O)CCN1CCOCC1 (stereo not given)	·	–	·	13µM	?
O=C(NN=Cc1ccc2c(c1)CCN2)c1cccs1	–	–	·	·	·
O=C(N/N=C/c1cc(Br)ccc1O)C(c1ccncc1)N1CCOCC1 (stereo not given)	–	-89	–	–	–
SMILES	CtBP-E1A blk	Six1-Eya2 inh	MBNL1 CUG block	uPA surface inh	Mito fusion act
CCCCOc1ccc(-c2cn3ccccc3n2)cc1[N+](=O)[O-]	·	–	–	7.94µM	?
CC(C)(C)OC(=O)C[C@H]1C/C=C\C[C@@H](CC(=O)N(CCO)Cc2ccccc2)C(=O)N[C@@H](Cc2ccccc2)COC1=O	–	–	·	–	·
COc1cccc2oc3cc(C#CC4(O)CCCCC4)ccc3c(=O)c12	–	–	–	7.08µM	–
O=C(c1ccc2ccccc2c1)C1CCCN(C(=O)c2cccnc2)C1 (stereo not given)	–	–	?	–	–
O=C(CSc1ccccn1)N/N=C/c1cc([N+](=O)[O-])ccc1O	·	-88.5	?	3.55µM	–
Nc1nc2c(nc(Br)n2C2OC3COP(=O)(O)O[C@@H]3C2O)c(=O)[nH]1 (stereo not given in full)	·	·	·	·	–
C=CCNC(=O)c1ccc2c3n(nc2c1)-c1ccc(Cl)cc1CO3	–	–	·	5.01µM	·
CC1CCCN(c2ncnc3c2cnn3-c2ccccc2)C1 (stereo not given)	–	–	–	?	–
Cc1ccn(CC(=O)N/N=C/c2cc([N+](=O)[O-])ccc2O)n1	-93.1	-89.8	?	–	–
COc1ccccc1CCC(=O)NNC(=O)Cn1nc(C)cc1C	–	–	·	·	·
CC(C)C[C@@H]1COc2cc(N3CCC[C@H]3CO)ccc2S(=O)(=O)N1	–	–	·	·	·
